Pf Dd2 inh = Plasmodium falciparum Dd2 growth inhibition; Potency, µM (top dose mostly 28.9 µM), usual class: inhibitors; P. falciparum Dd2 growth, SYBR Green, 72 h; 120,000 tested, 4.3% active; active means well fitted inhibition curve with a large enough effect; further: nearly all actives have a fitted effect of over 65% in size
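Readout: SYBR Green fluorescence, 485 nm excitation, 535 nm emission, after ~16 h lysis at 37C. Before that, Dd2-infected red cells (2.5% hematocrit) grew 72 h with compound, 29 uM top final concentration.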
A number is an active result; . = inactive; [ ] = dose if it differs, or a comment. Many of the other results were omitted from the sample, so hits are more common in it than they were.

SMILES	Pf Dd2 inh
Cc1ccc(-c2ncc(NC(=O)c3ccccc3C(F)(F)F)cn2)cc1	.
Cc1cnc(-c2ccccc2)n1C1CCCN(C(=O)COc2ccc(F)cc2)C1 (stereo not drawn)	2.8µM
Cc1ccccc1NC(=O)c1c(NC(=O)C(F)(F)F)sc2c1CCCCC2	10µM
O=C1CS(=O)(=O)C2(C(=O)N(Cc3ccccc3Cl)c3ccccc32)N1c1ccc(F)cc1 (stereo not drawn)	5.62µM
COc1ccc(S(=O)(=O)NC(C)C)cc1-n1cnnn1	.
CCn1c(=O)cc(OCC(=O)N2CCN(c3ccc(C(C)=O)cc3)CC2)c2ccccc21	.
Cc1ccc(C(=O)N2CC[C@@](C)(O)[C@@H](Cc3ccccc3)C2)cc1C	8.9µM
CCC(O)c1cc2n(n1)CCCN(C(=O)CCc1ccsc1)C2 (stereo not drawn)	.
C=CCn1c(-c2cccs2)cn2cc(C(=O)NC(CC)CO)nc2c1=O (stereo not drawn)	.
Cc1noc(CN2CCCn3nc(C(O)C4CCC4)cc3C2)n1 (stereo not drawn)	.
CCS(=O)(=O)N1CCCC(Cc2ncc(C)n2C(C)C)C1 (stereo not drawn)	.
CC(=O)Nc1ccc(CN2CCC3(C2)NC(=O)c2ccccc2CO3)cc1 (stereo not drawn)	.
CCC(=O)Nc1ccccc1-c1nc2ccccc2n(CC(=O)Nc2ccccc2OC)c1=O	.
Cc1cc2nc3n(c(=O)c2n1CC(=O)Nc1ccccc1)CCCCC3	.
Cc1noc2c(NCCN3CCOCC3)cc(-c3ccc(Cl)cc3)nc12	.
Cc1ccc(-c2nnc(C3CN(C(=O)c4cccnc4C)CC34CCOCC4)o2)cc1 (stereo not drawn)	.
CCCCN(C)CCCNC(=O)c1cc(-c2ccc(Br)s2)nc2ccccc12	11µM
CCOC(=O)N1CCc2c(sc3c2c(=O)n(-c2ccc(Cl)cc2)c(=O)n3CC(C)C)C1	.
CCC(C)n1c(=N)c(C(=O)NC2CCCC2)cc2c(=O)n3ccccc3nc21 (stereo not drawn)	.
COc1ccc2[nH]c(C(=O)N3CCCN(S(=O)(=O)c4ccccc4)CCC(=O)NCC3)cc2c1	13µM
COc1ccc(-c2cnc3[nH]cc(CC(=O)Nc4cccc(F)c4)c3c2)cc1	.
Cn1nccc1C(=O)N1CC(CNC(=O)c2ccccc2)C2(C1)CN(c1ccccc1)C2 (stereo not drawn)	13µM
COc1ccccc1N1CCN(S(=O)(=O)c2cc3[nH]c(=O)c(=O)[nH]c3cc2C)CC1	.
O=C(NCc1ccccc1)c1ccc2c(c1)n(Cc1ccc(F)cc1)c(=O)c1ccnn12	.
CC(C)N(C)Cc1nnnn1CC(=O)NCCn1ncc2ccccc2c1=O	.
SMILES	Pf Dd2 inh
CC(=O)C1=C(c2ccc(C)cc2)N(C(C)=O)n2c(nnc2-c2ccccc2)S1	7.9µM
COc1ccc(Cl)cc1NC(=O)c1c(NCc2cccnc2)sc2c1CCC(C)C2 (stereo not drawn)	8.91µM
FC(F)(F)CN1C2CCC1CN(c1nccc(C(F)(F)F)n1)C2	.
CCOC(=O)c1c(NC(=O)c2ccc(S(=O)(=O)N3CCC(C)CC3)cc2)sc2c1CCN(CC)C2	8.9µM
Cc1cc(C)cc(S(=O)(=O)c2cn(C)c3cc(N4CCCC4)c(F)cc3c2=O)c1	.
CN(C)C[C@@H]1CN(C)C[C@H]1NC(=O)c1ccccc1OC(F)(F)F	.
O=C(NCc1ccccc1Cl)c1cnc(N2CCOCC2)c2ccccc12	.
COc1ccc(-c2noc(CC3CCN(C(=O)Cc4ccccc4Cl)CC3)n2)cc1	.
Cc1ccc(S(=O)(=O)N2C[C@@H](C(N)=O)[C@H](C3CCN(C)CC3)C2)cc1Cl	.
O=C(Nc1cccc(Cl)c1)N1CC2CCCN2c2ccccc21 (stereo not drawn)	8.91µM
CCN(CC)Cc1cnc2c(C(=O)NC(C)c3ccc(O)cc3)cnn2c1 (stereo not drawn)	.
O=C(O)CCn1ncc2cc(OCC3CCN(C(=O)c4cc(F)ccc4Cl)CC3)ccc21	.
COc1ccc(C(=O)N2CCN(Cc3cn(-c4ccccc4)nn3)CC2)cc1	.
Clc1ccc(C2Cn3nnc(-c4noc(C5CCC5)n4)c3CO2)cc1 (stereo not drawn)	.
CCOc1ccccc1CNC(=O)c1cc2cn(C(C)C)cc2s1	.
CCC(=O)N1CCc2cc(Br)cc(S(=O)(=O)CCC(=O)Nc3cccc(Cl)c3)c21	7.1µM
CS(=O)(=O)N1CCCC(c2nc(-c3cccnc3)no2)CCNC(=O)CC1 (stereo not drawn)	.
CN(Cc1ccccc1)Cc1cn([C@H]2CO[C@H]3[C@@H]2OC[C@@H]3NC(=O)C2CCCCC2)nn1	.
COc1ccc(C(=O)N2CCCN(S(=O)(=O)c3ccccc3)CCC(=O)NCC2)cc1	.
CN(C)C[C@@H]1CN(c2ncccn2)C[C@H]1NC(=O)c1cccn1C	.
CC(=O)N1CCN(c2nc3c(s2)CC(C(=O)Nc2cccc(C(C)(C)C)c2)CC3)CC1 (stereo not drawn)	.
CCC(=O)NCC(c1ccc2c(c1)OCO2)N1CCN(c2ccccc2)CC1 (stereo not drawn)	.
CCOc1ccc(CNC(=O)c2[nH]c3ccccc3c2Sc2ccc(C)cc2)cc1	.
N#Cc1cccc(C(=O)N2CCCCCCNC(=O)[C@@H]3CCC[C@@H]32)c1	.
COC(=O)CCNC(=O)C1c2ccccc2C(=O)N(CC(C)C)C12CCCCC2 (stereo not drawn)	.
SMILES	Pf Dd2 inh
CN(C)C(=O)CNC(=O)c1cccc(S(=O)(=O)NCC2CCOC2)c1 (stereo not drawn)	.
CCC(C)NC(=O)C1CCC(CNS(=O)(=O)c2cccc3nsnc23)CC1 (stereo not drawn)	0.79µM
COCCNC(=O)c1nc2nc(-c3ccccc3)c(Cl)cc2n1C	.
CS(=O)(=O)N1CCCN(S(=O)(=O)c2ccccc2)CCC(=O)NCC1	.
O=C(Nc1onc2c1CCCC2)c1ccccc1	.
Cc1csc(Nc2ccc3ncn(Cc4ccccc4)c(=O)c3n2)n1	11µM
Cc1ccc(CN2CCc3nc(N4CCOCC4)[nH]c(=O)c3CC2)cc1C	.[5.79 µM]
CCC(=O)N1CCCC(n2c(C)cnc2-c2ccncc2)C1 (stereo not drawn)	.
O=C(O)c1ccnc(-c2ccnc(NCCCN3CCCC(O)C3)n2)c1 (stereo not drawn)	.
CNC(=O)c1cc(NC(=O)C2CCC2)cc2nc(C)ccc12	.
Cn1nc(-c2ccccc2F)c2cc(C(=O)NCc3cccc(Cl)c3)sc21	.
COc1ccc(CNC(=O)Cc2c(C)c3cc4c(C)coc4c(C)c3oc2=O)cc1	.
COc1ccc(CCNC(=O)c2ccc3[nH]c(C)c(C)c3c2)cc1OC	.
Cc1ccc(Cl)cc1NC(=O)Cn1c(=O)c2ccccc2n2nncc12	.
COCCNC(=O)C[C@@H]1c2nc(NC(=O)c3ccco3)sc2C[C@@H]2[C@](C)(CO)[C@H](O)CC[C@]21C	.
Cc1[nH]ncc1CNC(=O)[C@H]1CN(Cc2ccccc2)C[C@H]1C(=O)O	.
CN1CCC(Oc2nccnc2N2CCc3ccccc32)C1 (stereo not drawn)	2.8µM
COc1cccc(NC(=O)CSc2cc(C)c3ccccc3n2)c1	.
Cc1ccc(N2CCN(C(=O)c3ccc4c(c3)N(C)C3CCCCN3C4=O)CC2)cc1 (stereo not drawn)	.
O=C1N(Cc2cccc(F)c2F)CCCC1(O)CN1CCNCC1 (stereo not drawn)	.
CCOc1ccc(-c2nnc(SCC(=O)NC3CCCCC3)nc2-c2ccc(OCC)cc2)cc1	.

Source: PubChem
